# PubChem BioAssay (EPA / NIEHS)
# Inconclusive results are not listed. Some structures have more than one record in an assay (separate samples or runs), and their calls can disagree. Calls of active or inactive are those of the source. The calls were made as follows: active = hit-call score of the fitted dose curve at least 0.9, where 1 is the maximum; inconclusive = response in the unintended direction; inactive = score below 0.9.
# Biological target: rat Monoamine Oxidase, MAO-B, Central (MAOBC), Maob (gene 25750) (UniProt P19643)
# Sequence (P19643 whole entry, looked up): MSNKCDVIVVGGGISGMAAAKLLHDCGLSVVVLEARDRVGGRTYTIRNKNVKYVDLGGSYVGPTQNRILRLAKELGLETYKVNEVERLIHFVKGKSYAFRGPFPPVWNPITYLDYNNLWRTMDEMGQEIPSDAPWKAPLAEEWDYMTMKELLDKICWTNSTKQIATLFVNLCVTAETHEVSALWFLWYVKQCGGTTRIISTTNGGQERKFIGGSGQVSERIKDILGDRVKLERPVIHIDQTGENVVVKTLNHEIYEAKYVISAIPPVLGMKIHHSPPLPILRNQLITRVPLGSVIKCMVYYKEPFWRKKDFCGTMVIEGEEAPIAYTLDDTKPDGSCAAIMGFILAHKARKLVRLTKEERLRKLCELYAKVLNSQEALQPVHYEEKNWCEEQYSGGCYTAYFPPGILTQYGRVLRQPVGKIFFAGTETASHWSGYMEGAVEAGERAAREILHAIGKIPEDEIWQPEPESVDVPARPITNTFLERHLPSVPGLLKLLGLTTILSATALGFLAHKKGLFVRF
# Assay: NVS_ENZ_rMAOBC: NovaScreen (NVS) Enzymatic Assay for rat Monoamine Oxidase, MAO-B, Central (MAOBC) (AID 2283238)
# Procedure: NVS_ENZ_rMAOBC is a biochemical, single-readout assay that uses extracted gene-proteins from Rat brain in a tissue-based cell-free assay. Measurements were taken 1.17 hours after chemical dosing in a 96-well plate.NVS_ENZ_rMAOBC is one of one assay component(s) measured or calculated from the NVS_ENZ_rMAOBC assay. It is designed to make measurements of enzyme activity, a form of enzyme reporter, as detected with scintillation counting signals by Lysate-based radiodetection technology.Data from the assay component NVS_ENZ_rMAOBC was analyzed into 1 assay endpoint. This assay endpoint, NVS_ENZ_rMAOBC, was analyzed in the positive analysis fitting direction relative to DMSO as the negative control and baseline of activity. Using a type of enzyme reporter, loss-of-signal activity can be used to understand changes in the enzymatic activity as they relate to the gene Maob. Furthermore, this assay endpoint can be referred to as a primary readout, because this assay has produced multiple assay endpoints where this one serves a enzymatic activity function. To generalize the intended target to other relatable targets, this assay endpoint is annotated to the oxidoreductase intended target family, where the subfamily is monoamine oxidase.
# Binding assays used specific radioligands (tritiated, iodinated) with non-radioactive competitive displacement ligands in agonist or antagonist protocols (as indicated) and various reference compounds and inhibitors to titrate specific binding to receptors and transporters. Most enzyme assays (CYPs, kinases, phosphatases, proteases, HDACs) used recombinant protein and specific substrates (fluorescence mostly, some colorimetric and radioactive) and inhibitors, followed by a biochemical separation of substrate and product. All assays for the biochemical HTS were initially run in duplicate at a single concentration (10 uM for CYP450 assays and 25 uM for all others). Assay-chemical combinations meeting a pre-defined threshold (e.g., 30% inhibition and other criteria defined below) were then run in singleton concentration-response format with maximum concentration of 20 uM for CYPs and 50 uM for all others. Each assay was run with positive and negative controls, and concurrent controls on every plate. The follow-up (secondary) screen tested active chemical-pairs in concentration series, as well as a few additional assays not tested in the primary screen, some selected negative inactives, and several cases re-run in the concentration series for confirmatory purposes.
SMILES,AC50,outcome
COc1cccc(-c2ccc(/C=C\CN3CCCCCC3)cc2Cl)c1,27.7 µM (active),–
CCCCCCCCCCCC[N+](C)(C)C,9.12 µM (active),–
O=C(NS(=O)(=O)/C=C/c1cccs1)c1ccc(F)cc1Br,–,inactive
CCOC(=O)c1ccc(C2CCC(NC[C@H](O)COc3ccc(O)c(NS(C)(=O)=O)c3)CC2)cc1 (stereo not given in full),10.2 µM (active),–
c1ccc2ncccc2c1,–,inactive
O=C(O)Cc1cc(I)c(Oc2cc(I)c(O)c(I)c2)c(I)c1,–,inactive
CC/C(=C\C(=N/O)C(N)=O)C(C)[N+](=O)[O-] (stereo not given),37.8 µM (active),–
CCOC(=O)C(C)Oc1ccc(Oc2nc3ccc(Cl)cc3o2)cc1 (stereo not given),–,inactive
CN1CCN(Cc2cc(-c3ccc4[nH]c(=O)oc4c3)co2)[C@@H](c2ccc(F)cc2)C1,10.6 µM (active),–
CCOC(=O)c1ccc(O)cc1,–,inactive
CC(O)CC(C)(C)O (stereo not given),–,inactive
O=c1ccc2ccccc2o1,12.5 µM (active),–
C=CN1CCCC1=O,–,inactive
NC(=O)N(O)[C@@H]1COc2cc(OCc3ccccc3)ccc21,12.2 µM (active),–
O=C(O)c1cccc(C[C@@H]2COc3ccc(OCc4nc5cc(F)ccc5s4)cc3[C@@H]2O)c1,17.8 µM (active),–
CSC(=O)c1cccc2nnsc12,25 µM (active),–
CCCCCCCCOC(=O)c1cc(O)c(O)c(O)c1,–,inactive
O=C(O)c1ccccc1C(c1ccc(O)cc1)c1ccc(O)cc1,–,inactive
Cc1cccc(C)c1O,–,inactive
c1ccc2n[nH]nc2c1,25 µM (active),inactive

SMILES,AC50,outcome
CN(C)C(=O)Nc1ccc(Cl)c(Cl)c1,–,inactive
O=C(O)c1ccccc1,–,inactive
CCCOC(=O)c1cc(O)c(O)c(O)c1,–,inactive
O=C(O)c1cccc(N(Cc2cccnc2)c2ccc(OC(F)F)c(OC(F)F)c2)c1,–,inactive
COC(=O)c1ccc(C(=O)OC)cc1,25 µM (active),–
NCc1cccc(C2CCN(C(=O)c3ccc(C#Cc4ccccc4F)o3)CC2)c1,11.2 µM (active),–
CCc1cc(SCc2sc(-c3ccc(C(F)(F)F)cc3)nc2CN2CCN(c3ccc(OC)cc3)CC2)ccc1OCC(=O)O,15 µM (active),–
Fc1ccccc1[C@@H](F)COC1CCC(Nc2ncnc3[nH]ncc23)CC1 (stereo not given in full),18.6 µM (active),–
COc1ccc(S(=O)(=O)N2C(=O)[C@@](c3ccccc3OC)(N3C[C@H](O)C[C@H]3C(=O)N(C)C)c3cc(Cl)ccc32)c(OC)c1,–,inactive
COc1ccc([N+](=O)[O-])cc1N,25 µM (active),–
CCOC(=O)[C@H](C)Oc1ccc(Oc2nc3ccc(Cl)cc3o2)cc1,1.57 µM (active),–
Oc1ccc2c(c1)-c1ccccc1C2,19.6 µM (active),–
O=C1c2ccccc2C(=O)N1CCc1noc(-c2ccc(CN3CCCCCC3)s2)n1,12.5 µM (active),–
O=C(CCCCCCCCc1cccnc1)N1CCC(C=C(c2ccccc2)c2ccccc2)CC1,–,inactive
CCCCCC(C)OC(=O)COc1ccc(Cl)c2cccnc12 (stereo not given),–,inactive
Cc1oc(-c2ccccc2)nc1CCOc1ccc(C[C@H](Nc2ccccc2C(=O)c2ccccc2)C(=O)O)cc1,25 µM (active),–
CN(Cc1cnc2nc(N)nc(N)c2n1)c1ccc(C(=O)N[C@@H](CCC(=O)O)C(=O)O)cc1,–,inactive
CCOCCOCCO,–,inactive
O=[N+]([O-])c1ccc(O)cc1,18.1 µM (active),–
